{
  "source": "PubChem BioAssay (NCATS)",
  "note": "Results filed as inconclusive are left out. Active and inactive are the calls of the source. Calls follow the shape of the full dose curve. % is scaled to controls: 0 for no effect and ±100 for the full control effect.",
  "data": [
    {"target": "Nucleoprotein (Lymphocytic choriomeningitis virus (strain Armstrong)) (UniProt P09992)", "sequence (P09992 whole entry, looked up)": "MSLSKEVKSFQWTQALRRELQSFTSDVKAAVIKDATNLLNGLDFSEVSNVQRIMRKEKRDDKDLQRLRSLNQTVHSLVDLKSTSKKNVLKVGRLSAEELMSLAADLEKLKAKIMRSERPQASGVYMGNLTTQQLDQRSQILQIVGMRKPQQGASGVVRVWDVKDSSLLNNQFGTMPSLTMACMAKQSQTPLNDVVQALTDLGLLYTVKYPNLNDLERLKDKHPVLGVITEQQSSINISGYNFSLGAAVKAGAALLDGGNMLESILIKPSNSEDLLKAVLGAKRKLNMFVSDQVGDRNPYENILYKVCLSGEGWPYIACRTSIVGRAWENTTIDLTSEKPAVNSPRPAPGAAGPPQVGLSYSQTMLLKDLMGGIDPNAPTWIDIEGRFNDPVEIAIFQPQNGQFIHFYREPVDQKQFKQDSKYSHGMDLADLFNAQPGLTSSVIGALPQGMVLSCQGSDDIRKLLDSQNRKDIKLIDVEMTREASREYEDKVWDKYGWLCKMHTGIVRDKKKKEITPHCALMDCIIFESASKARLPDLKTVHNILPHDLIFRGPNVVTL", "assay": "qHTS for Inhibitors of the Functional Ribonucleoprotein Complex (vRNP) of Lymphocytic Choriomeningitis Arenaviruses (LCMV): LCMV Primary Screen - GLuc reporter signal (AID 1347086); also: nearly all actives have a fitted effect of over 70% in size", "conditions": "LCMV minigenome vRNP cell assay, Gaussia luciferase reporter; series mostly up to 57.5 µM; activity change, negative = inhibition: at the top concentration", "values": [
      {"smiles": "O=C(c1ccco1)N1CCNCC1", "activity change, negative = inhibition": "1.32% (inactive)"},
      {"smiles": "CN(C)CCN1CCN(c2cccc(Cl)c2)C1=O", "activity change, negative = inhibition": "-0.09% (inactive)"},
      {"smiles": "O=C(NCC(O)CO)c1c(I)c(C(=O)NCC(O)CO)c(I)c(N(CCO)C(=O)CO)c1I", "note": "(stereo not drawn)", "activity change, negative = inhibition": "5.77% (inactive)"},
      {"smiles": "CC(O)CN(CCN(CC(C)O)CC(C)O)CC(C)O", "note": "(stereo not drawn)", "activity change, negative = inhibition": "-75.1% (inactive)"},
      {"smiles": "CN1CC(=O)NC1=N", "activity change, negative = inhibition": "12.8% (inactive)"},
      {"smiles": "C[C@H](CS)C(=O)N1CCC[C@H]1C(=O)O", "Potency": "inactive"},
      {"smiles": "COC(=O)c1cccnc1", "Potency": "inactive"},
      {"smiles": "O=C(O)c1cc(=O)c2ccccc2o1", "activity change, negative = inhibition": "18.6% (inactive)"},
      {"smiles": "CC(C)NCC(O)c1ccc(NS(C)(=O)=O)cc1", "note": "(stereo not drawn)", "activity change, negative = inhibition": "9.44% (inactive)"},
      {"smiles": "CCOC(=O)O[C@]1(C(=O)OCCl)CC[C@H]2[C@@H]3CCC4=CC(=O)C=C[C@]4(C)[C@H]3[C@@H](O)C[C@@]21C", "activity change, negative = inhibition": "30.4% (inactive)"},
      {"smiles": "CC(=O)NCCCCCC(=O)O", "activity change, negative = inhibition": "-2.59% (inactive)"},
      {"smiles": "O=C(COCCOCCOCC(=O)Nc1c(I)cc(I)c(C(=O)O)c1I)Nc1c(I)cc(I)c(C(=O)O)c1I", "activity change, negative = inhibition": "-35% (inactive)"},
      {"smiles": "CN1[C@@H]2CCC[C@@H]1CC(NC(=O)c1nn(C)c3ccccc13)C2", "note": "(stereo partly drawn)", "activity change, negative = inhibition": "-1.71% (inactive)"},
      {"smiles": "C[C@]12C=CC(=O)C=C1CC[C@@H]1[C@@H]2C(=O)C[C@@]2(C)[C@H]1CC[C@]2(O)C(=O)CO", "Potency": "inactive"},
      {"smiles": "CC(C)[C@H](N)C(=O)OCCOCn1cnc2c(=O)[nH]c(N)nc21", "Potency": "inactive"},
      {"smiles": "COc1ccc(C(=O)c2ccccc2)c(O)c1", "activity change, negative = inhibition": "18.3% (inactive)"},
      {"smiles": "COc1ccc(C(=O)NCc2ccc(OCCN(C)C)cc2)cc1OC", "activity change, negative = inhibition": "6.16% (inactive)"},
      {"smiles": "CC[C@H]1OC(=O)[C@H](C)[C@@H](O[C@H]2C[C@@](C)(OC)[C@@H](O)[C@H](C)O2)[C@H](C)[C@@H](O[C@@H]2O[C@H](C)C[C@H](N(C)C)[C@@H]2O)[C@](C)(O)C[C@@H](C)CN(C)[C@H](C)[C@@H](O)[C@]1(C)O", "activity change, negative = inhibition": "10.5% (inactive)"}
    ]}
  ]
}
